Experimental data reported in PubChem BioAssay AID651558 (National Center for Advancing Translational Sciences (NCATS), 2012).
Among all 1,200 compounds or so, about 480 (40%) were called active. Another 29% or so got no clear call; they are omitted. The call rests on the fitted dose curve; in most records, active means well fitted inhibition curve with a large enough effect; inconclusive means small, poorly fitted or top-dose-only effect; inactive means no such curve, though single readings can be large or run the other way. This is one part of the list.
Potency means the concentration at half of the fitted maximal effect.

Experiment: qHTS Assay to Find Inhibitors of Chronic Active B-Cell Receptor Signaling: Hit Validation in Primary Screen; further: nearly all actives have a fitted effect of over 75% in size
Conditions: ABC-DLBCL IkB-luc/CBR ratio luminescence, 4 h; series mostly up to 46.1 µM
Method in brief: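 Concentration series (3 nM to 46 uM) tested on TMD8 cells induced with doxycycline for 4 h. Filter-corrected green (IkBa fusion) over red (unfused) luciferase signal; Data were normalised to 10 uM MG-132 and untreated cell wells.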
With Cc1cc(C)nc(SCc2ccc(C(=O)N/N=C/c3cccnc3)cc2)n1 the Potency was “inactive”. With N#CC1=C2SCC(O)(c3ccccc3)N2C(=O)CC1c1ccccc1 (stereo not drawn) the Potency was 18.4 µM (active). For C[C@]12CCC(=O)C=C1CC[C@@H]1[C@@H]2[C@@H](O)C[C@@]2(C)[C@H]1CC[C@]2(O)C(=O)CO, the Potency was “inactive”. In the case of COc1ccc(C2CC(c3ccncc3)=NN2c2ccc(S(N)(=O)=O)cc2)cc1 (stereo not drawn), the Potency is reported as “inactive”. With CSc1ccc(COC(=O)c2cc([N+](=O)[O-])ccc2N2CCOCC2)cc1 the Potency was 0.58 µM (active). With NNC(=O)/C(=C\c1ccco1)NC(=O)c1ccco1 the Potency was “inactive”. With Cc1ccc(NS(=O)(=O)c2cc(-c3n[nH]c(=O)c4ccccc34)ccc2C)cc1 the Potency was 18.4 µM (active). With COc1ccc(C2CC(=O)Oc3cc(OC)c(OC)c(OC)c32)cc1 (stereo not drawn) the Potency was “inactive”. In the case of COc1ccc(-c2nn(-c3ccccc3)cc2/C=N/NC(N)=S)cc1OC, the Potency is reported as 20.6 µM (active). In the case of COc1ccc(C2=NOC(C(=O)NCc3ccc(F)cc3)C2)cc1 (stereo not drawn), the Potency is reported as 18.4 µM (active). With C=CCNC(=S)N/N=C/c1ccc(C)cc1C the Potency was “inactive”. For COc1ccc(-c2ccc(CCC(=O)O)n2-c2ccccc2OC)cc1, the Potency was “inactive”. With Cc1ccccc1-c1nc2c3ccccc3nc(=S)n2[nH]1 the Potency was “inactive”. With O=C(N/N=C/c1cccs1)c1cc(-c2ccncc2)nc2ccccc12 the Potency was 2.59 µM (active). In the case of COc1cc(C(=O)c2cocc2C(=O)c2ccc3c(c2)OCO3)cc(OC)c1OC, the Potency is reported as 14.6 µM (active). For Cc1cccc(OCCCC(=O)NNC(=O)c2cccc(N(C)C)c2)c1, the Potency was “inactive”. With CCOc1ccc2c(c1)C(C)=CC(C)(C)N2S(=O)(=O)c1ccc(NC(C)=O)cc1 the Potency was 1.3 µM (active). In the case of Cc1nnc2ccc(-c3ccc(NS(=O)(=O)c4ccccc4[N+](=O)[O-])cc3)nn12, the Potency is reported as 20.6 µM (active). With Cc1ccc(C(=O)c2cc([N+](=O)[O-])ccc2N2CCCCC2)cc1 the Potency was 2.31 µM (active). In the case of O=C(NC(=S)Nc1cccc(F)c1)c1cccc([N+](=O)[O-])c1, the Potency is reported as “inactive”. With C/C(=N\NC(=S)NC1CCCCC1)c1ccc(C)o1 the Potency was “inactive”. With Cc1ccc(COC(=O)c2cc([N+](=O)[O-])ccc2N2CCOCC2)cc1 the Potency was 5.8 µM (active). In the case of CCCCOc1ccc2c(C)cc(=O)oc2c1OCCCC, the Potency is reported as “inactive”. In the case of Cc1ccc2[nH]c(-c3cccc(F)c3)cc(=O)c2c1, the Potency is reported as 4.11 µM (active). In the case of COC(=O)C1=C(C)NC(C)=C(C(=O)OC)C1/C=C/c1ccccc1, the Potency is reported as 20.6 µM (active). In the case of O=C(/C=C\c1ccccc1)Oc1cccc2cccnc12, the Potency is reported as “inactive”. For CCc1ccc(N2CC(C(=O)OCC(=O)Nc3ccccc3C)CC2=O)cc1 (stereo not drawn), the Potency was “inactive”. In the case of COc1cc(-c2noc(C)c2-c2ccc(N(C)C)nc2)cc(OC)c1OC, the Potency is reported as 2.31 µM (active). In the case of COc1ccc(CN(C)C(=O)Cn2cnc3c(NCc4ccccc4)ncnc32)cc1OC, the Potency is reported as “inactive”. For Fc1ccc(NC(=S)N/N=C/c2ccc(F)c(F)c2)cc1, the Potency was “inactive”. For COc1ccc(OC)c(C2CC(=O)Nc3n[nH]c(-c4ccccc4)c32)c1 (stereo not drawn), the Potency was “inactive”. With COc1ccc(S(=O)(=O)Nc2ccc3c(c2)n(C)c(=O)n3C)cc1F the Potency was “inactive”. With CCOc1ccccc1C1C2=C(COC2=O)Nc2cc3c(cc21)OCO3 (stereo not drawn) the Potency was 1.3 µM (active). For COc1cc(/C=C\C(=O)OCn2nnc3ccccc3c2=O)cc(OC)c1OC, the Potency was “inactive”. For CCCNS(=O)(=O)c1cccc(C(=O)OCc2cc(=O)oc3cc(OC)ccc23)c1, the Potency was 9.2 µM (active). In the case of CC1(CCc2ccc(O)cc2)NC(=O)NC1=O (stereo not drawn), the Potency is reported as “inactive”. For Cc1cccc(C(=O)Oc2ccc(/C=N/O)cc2)c1, the Potency was “inactive”. In the case of O=C(COC(=O)Cc1ccc(-c2ccccc2)cc1)NCc1ccccc1, the Potency is reported as “inactive”. In the case of NNC(=O)c1[nH]c2ccc(Br)cc2c1-c1ccccc1, the Potency is reported as “inactive”. In the case of CCn1ncc(C2=NOC(C(=O)NCc3ccc(Cl)cc3)C2)c1C (stereo not drawn), the Potency is reported as 8.2 µM (active). For Cc1cccc(N(C)S(=O)(=O)c2ccc(-c3cnc(C4CC4)o3)cc2)c1, the Potency was 1.84 µM (active). With Cc1ccc(-c2ccccc2NC(=O)CS(=O)CC(=O)Nc2ccc(C)c(Cl)c2)o1 (stereo not drawn) the Potency was “inactive”. For CCOC(=O)c1[nH]c(C)c(C(=O)N2CCc3ccccc32)c1C, the Potency was 4.61 µM (active). For COc1ccccc1CNS(=O)(=O)c1ccc(-c2cnc(C3CC3)o2)cc1, the Potency was 16.4 µM (active). In the case of Cc1cccc(NC(=O)c2ccc(C(=O)Nc3cccc(C)c3)nc2)c1, the Potency is reported as 10.3 µM (active). With Oc1ccc(CNc2ccccc2F)c2cccnc12 the Potency was “inactive”. For COc1ccc(N/C=C/C(=O)c2cc(OC)c(OC)c(OC)c2)cc1, the Potency was 7.31 µM (active). In the case of Cc1cccc(C)c1NS(=O)(=O)c1ccc(-c2cnc(C3CC3)o2)cc1, the Potency is reported as 0.291 µM (active). For COc1cc2c(c(OC)c1OC)-c1ccc(OC)c(=O)cc1C(NC(C)=O)CC2 (stereo not drawn), the Potency was 0.206 µM (active). In the case of COc1ccc(C(=O)c2ccc(N(C)C)cc2)c2ccccc12, the Potency is reported as 3.26 µM (active). For CCOc1cc(/C=C2\CN(C)C/C(=C\c3ccc(O)c(OCC)c3)C2=O)ccc1O, the Potency was 6.51 µM (active). For OCc1ccnc2c(O)cccc12, the Potency was “inactive”. With Oc1cccc(Nc2nc(N3CCOCC3)nc(N3CCOCC3)n2)c1 the Potency was 8.2 µM (active). For C/C(Cl)=C\Cn1c(O)c(N=NC(N)=S)c2cc(Br)ccc21, the Potency was 14.6 µM (active). In the case of Cc1ccccc1N=Nc1c(C)[nH]n(C(N)=S)c1=O, the Potency is reported as “inactive”. In the case of COc1cc(OC)cc(C(=O)NCc2ccc3c(c2)CCN3C(=O)c2ccccc2)c1, the Potency is reported as 10.3 µM (active). For O=c1cc(-c2ccc(F)cc2)[nH][nH]1, the Potency was “inactive”. With COCCOC(=O)c1[nH]c2c(c1C)C(=O)CC(c1ccccc1)C2 (stereo not drawn) the Potency was “inactive”. For Cc1cc(C)c2cc(C=O)c(Cl)nc2c1, the Potency was 3.66 µM (active). With Cc1cc2c(cc(C(=O)OCC(=O)NCc3cccs3)n2C(C)C)o1 the Potency was 8.2 µM (active). In the case of Cc1ccc(C)c(NC(=S)N=Nc2c(O)n(C)c3ccc(S(=O)(=O)N4CCOCC4)cc23)c1, the Potency is reported as “inactive”. For COc1ccc(OC)c(C2CC(=O)c3c([nH]c(C(=O)OC(C)C)c3C)C2)c1 (stereo not drawn), the Potency was 1.64 µM (active). For COc1ccc(S(=O)(=O)N2c3ccccc3OCC2C)cc1 (stereo not drawn), the Potency was 16.4 µM (active). With O=[N+]([O-])c1ccccc1S(=O)(=O)Nc1cccc2cccnc12 the Potency was 13 µM (active). In the case of CCOCCOC(=O)c1[nH]c2c(c1C)C(=O)CC(c1ccccc1)C2 (stereo not drawn), the Potency is reported as 1.64 µM (active). In the case of COc1ccc(C(=O)n2c(-c3ccco3)nc3ccccc32)cc1, the Potency is reported as 18.4 µM (active). For CCOC(=O)C(C)N1C(=O)S/C(=C/c2cc(C)n(-c3ccccn3)c2C)C1=O (stereo not drawn), the Potency was “inactive”. For COc1ccc(NC(=O)CSc2nc(N)c(C(=O)Nc3ccc(N(C)C)cc3)s2)cc1, the Potency was “inactive”. In the case of O=C(Oc1c(CN2CCOCC2)cc(Cl)c2cccnc12)c1ccccc1F, the Potency is reported as “inactive”. In the case of CCOC(=O)CSC1=C(C#N)C(c2ccc(C)s2)CC(=O)N1 (stereo not drawn), the Potency is reported as 16.4 µM (active). For CC(C)CCOc1ccc(CO[C@@H]2[C@H]3OC(C)(C)O[C@H]3O[C@@H]2C(O)CO)cc1 (stereo partly drawn), the Potency was “inactive”. For CS(=O)(=O)C1=C(O)C(=O)N(c2ccccc2)C1c1ccccc1 (stereo not drawn), the Potency was “inactive”. In the case of Cc1cc(C(N)=O)nn1-c1c(Cl)cc(Cl)cc1Cl, the Potency is reported as “inactive”. For Oc1ccccc1N=Nc1ccccc1O, the Potency was “inactive”. With COc1ccc(/C=N/NC(=O)c2[nH]c3ccc(C)cc3c2-c2ccccc2)c(C(=O)O)c1OC the Potency was “inactive”. With CCOC(=S)SCC(=O)Nc1nc(-c2ccc(Br)cc2)cs1 the Potency was 3.66 µM (active). In the case of COc1ccc(NC(=S)N=Nc2c(O)[nH]c3ccccc23)cc1, the Potency is reported as “inactive”. With Cc1ccc(Nc2nc(-c3c(C)nc4ncccn34)cs2)cc1 the Potency was 4.11 µM (active). For CCOc1ccc(OCc2ccc(C(=O)N/N=C(\C)c3ccccn3)cc2)cc1, the Potency was “inactive”. With O=C(Nc1ncc(Cc2ccc(SC(F)F)cc2)s1)c1ccccc1 the Potency was 18.4 µM (active). In the case of Cc1c(CCC(=O)N2CCC(C(=O)O)(c3ccccc3)CC2)c(=O)oc2cc3oc4c(c3cc12)CCCC4, the Potency is reported as “inactive”. For O=[N+]([O-])c1ccc(O)c2ncccc12, the Potency was “inactive”. With Cc1ccccc1OCCc1c(C)[nH]c(=S)[nH]c1=O the Potency was 11.6 µM (active). For CC[C@]1(O)C[C@@H]2CN(CCc3c([nH]c4ccccc34)[C@@](C(=O)OC)(c3cc4c(cc3OC)N(C)[C@H]3[C@@](O)(C(=O)OC)[C@H](OC(C)=O)[C@]5(CC)C=CCN6CC[C@]43[C@@H]65)C2)C1, the Potency was 0.0461 µM (active). In the case of O=C(COc1ccccc1-c1ccccc1)N/N=C/c1ccc2ccccc2c1, the Potency is reported as 0.651 µM (active). With CC(=O)N1CC(=O)N=C1SCC(=O)Nc1nc(C)c(-c2ccccc2)s1 the Potency was 23.1 µM (active). In the case of CC[C@]1(O)CC2CN(CCc3c([nH]c4ccccc34)[C@@](C(=O)OC)(c3cc4c(cc3OC)N(C=O)[C@H]3[C@@](O)(C(=O)OC)[C@H](OC(C)=O)[C@]5(CC)C=CCN6CC[C@]43[C@@H]65)C2)C1 (stereo partly drawn), the Potency is reported as 0.0517 µM (active). For COc1ccccc1NC(=O)c1c(N=Cc2c(O)ccc3ccccc23)cnn1C, the Potency was 3.26 µM (active). For N#C/C(=C\c1cn(Cc2ccc(F)cc2)c2ccccc12)C(=O)NCc1ccco1, the Potency was “inactive”. With COc1ccc(NC(=O)C(=O)c2cn(CC(=O)N3CCCC3)c3ccccc23)cc1 the Potency was 9.2 µM (active). With COc1ccc(CN2C[C@H]3CCCN3c3cc(Br)ccc3S2(=O)=O)cc1 the Potency was 6.51 µM (active). With CC(C)NC(=S)N=Nc1c(O)[nH]c2ccc([N+](=O)[O-])cc12 the Potency was “inactive”. In the case of O=C(Oc1c(CN2CCOCC2)cc(Cl)c2cccnc12)c1cccs1, the Potency is reported as “inactive”. For CCC(=NCCc1c(C)[nH]c2ccc(C)cc12)C1=C(O)CC(c2ccccc2)CC1=O (stereo not drawn), the Potency was 0.82 µM (active). For CCc1ccc(CNC(=O)Cc2ccc(NC(=O)C3=C(C)OCCS3)cc2)cc1, the Potency was 2.06 µM (active). In the case of N#CC1=C(N)Oc2cc(N)ccc2C1c1cccc(Br)c1 (stereo not drawn), the Potency is reported as 4.11 µM (active). In the case of CCOc1ccc(C2=Nn3c(nnc3-c3ccccc3OC)SC2)cc1, the Potency is reported as 0.0731 µM (active). With Cc1ccc(CSc2nc3ccccc3cc2C=O)cc1 the Potency was 2.91 µM (active).
